Our source for the growth values is PubChem BioAssay (NCI).

The panel holds about 83,000 compounds, 20% with a hit somewhere; the sample as a whole holds those more often.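 48-hour exposure, single concentration, 96-well plates; percent growth endpoint where 0 means no net growth. Active: below 10.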 The source made the active and inactive calls.

The subject of the assay is RXF 393 renal. The assay can be described thus: NCI-60 one-dose screen, 48 h (100 = growth as untreated, 0 = no growth, -100 = all killed). The conditions noted are these: 10 µM unless noted.
For `O=C1NC(=O)c2c1c1c3cc(Br)ccc3[nH]c1c1oc3ccc(F)cc3c21`, the growth was -47.7% (active).

As for `C#CCOc1ccc(/C=N/Nc2nc(-c3ccc(F)cc3)cs2)cc1OC`, the growth is 24% (inactive).

For `O=C1NC(=O)/C(=C/c2ccccc2OCc2cc3ccccc3nc2Cl)S1`, the growth is 72.8% (inactive).

Consider `Cc1ccc(NCC(=O)Cn2cc(COc3ccc(C=Nc4cnc5ccccc5c4)cc3)nn2)cc1`, for which the growth is 125% (inactive).

In the case of `C/C(=N\N=C1/C(=O)Nc2ccccc21)c1ccc2c(c1)Nc1ccccc1S2`, the growth was 96.1% (inactive).

As for `C/C(=N\N=C1/C(=O)Nc2ccc(Cl)cc21)c1ccc2c(c1)Nc1ccccc1S2`, the growth was -11.5% (active).

As for `CCN(CC)c1ccnc(CNCCSC(c2ccccc2)(c2ccccc2)c2ccc(C)cc2)c1`, the growth is -87.5% (active).

Consider `Cc1cc2c(cc1Cl)C(=O)/C(=C/c1ccccc1)O2`, for which the growth is -33.9% (active).

For the compound `COc1ccc(C(=O)/C=C/c2ccc(OCc3ccc(F)cc3)c(OC)c2)cc1OC`, the growth was 18.7% (inactive).

Turning to `COc1cc(OC)c2c3nc4cc(C)c(C)cc4nc3n(CCN(C)C)c2c1`, the growth is -18.4% (active).

For `N=C1N=C(SCc2nc3ccccc3[nH]2)NC(=O)/C1=C/c1ccc(Cl)cc1`, the growth was 113% (inactive).

As to `COc1ccc(C2CC(c3ccc(S(=O)(=O)NCCNc4nc(Nc5ccc(F)cc5)nc(N(C)C)n4)cc3)=Nc3c(N)nc(N)nc3N2)cc1` (stereo not drawn), the growth was 53.3% (inactive).

For the compound `O=C(Cn1nc(-c2ccccc2)ccc1=O)N/N=C/c1ccc(N2CCOCC2)cc1`, the growth was 111% (inactive).

In the case of `CC1(C)CC[C@]2(C(=O)O)CC[C@]3(C)C(=CCC4[C@@]5(C)C[C@@H](O)[C@@H]6OC(c7cccc(Br)c7)OC[C@@]6(C)C5CC[C@]43C)C2C1` (stereo partly drawn), the growth was 71.3% (inactive).

`COc1ccc(C(=O)/C=C/c2ccc(OCc3ccccc3)c(OC)c2)cc1OC`: the growth was 24.2% (inactive).

Regarding `O=C(N=Nc1c(O)[nH]c2ccc([N+](=O)[O-])cc12)c1ccc2nc(-c3ccccc3)[nH]c2c1`, the growth was 74.6% (inactive).

`C/C(=N\N=C\c1cc([N+](=O)[O-])ccc1Cl)c1ccc2c(c1)Nc1ccccc1S2`: the growth was 62.8% (inactive).

Regarding `C=C1CCC2C3(C)COC(c4ccc(F)cc4)OC3CCC2(C)C1C/C=C1/C(=O)OCC1O` (stereo not drawn), the growth is -69.7% (active).

As for `CCCSc1nc(NCCc2c[nH]c3ccccc23)c(C#N)c(-c2ccc(OC)cc2)n1`, the growth is -17.3% (active).

For `N/C(=N\c1nc2ccccc2s1)NC(=O)Nc1ccccc1Br`, the growth is 0.178% (active).

`O=C(Cn1c2c(sc1=O)[C@H]1[C@@H](O)[C@@H](O)[C@H](O)[C@@H]1CS2)N1CCOCC1`: the growth is 117% (inactive).

Consider `COC(=O)/C=C/c1cccc2c1C(=O)NC(C)(c1cc3ccccc3oc1=O)N2` (stereo not drawn), for which the growth was 58.9% (inactive).

Regarding `Brc1ccc(-c2n(Cc3ccc4ccccc4c3)c(-c3ccccc3)c(-c3ccccc3)[n+]2Cc2ccc3ccccc3c2)cc1`, the growth is -69.6% (active).

For the compound `COc1ccc(NC(=O)Cn2c3c(sc2=O)[C@H]2[C@@H](O)[C@@H](O)[C@H](O)[C@@H]2CS3)cc1`, the growth was 114% (inactive).

With `Cc1cc2nc3c4ccccc4n(CCCN(C)C)c3nc2cc1C`, the growth was -62.1% (active).

For `O=S(=O)(Nc1cccc(-n2cnc3cc(-c4ccc(O)cc4)ccc32)c1)C1CC1`, the growth is 4.76% (active).

In the case of `CN(C)c1ccnc(CNCCSC2(c3ccc(C(F)(F)F)cc3)c3ccccc3C=Cc3ccccc32)c1`, the growth is -26.7% (active).

As for `CN(C)c1nc(NCCNS(=O)(=O)c2ccc(C3=Nc4c(N)nc(N)nc4NC(c4ccc(C(F)(F)F)cc4)C3)cc2)nc(Nc2ccc(F)cc2)n1` (stereo not drawn), the growth was -11.9% (active).

In the case of `O=C(NN1C(=O)/C(=C/C=C/c2ccc([N+](=O)[O-])o2)SC1=S)c1ccc(Cl)cc1`, the growth is -92.1% (active).

Turning to `COCOc1ccc2c(=O)c(C)c(C(=O)N[C@@H](Cc3ccccc3)C(O)C(=O)NCCc3ccc(OC)cc3)oc2c1` (stereo partly drawn), the growth is 99.1% (inactive).

Regarding `C#CCOc1cc(N(CC)CC)ccc1C(C(=O)NC(C)(C)C)N(C(=O)C1CCc2cc(F)ccc2O1)c1ccc(Br)cc1` (stereo not drawn), the growth is 103% (inactive).

In the case of `Cc1cc2nc3c4ccccc4n(CC4=NCCN4)c3nc2cc1C`, the growth was -67.2% (active).

In the case of `Cn1cc(-c2nc(N)nnc2-c2c[nH]c3ccc(F)cc23)c2cccnc21`, the growth is 60.5% (inactive).

`COc1ccc(N2N=C(c3ccc4c(c3)OCO4)CC2c2cccc(NC(=O)CCNS(=O)(=O)c3ccc(Cl)cc3)c2)cc1` (stereo not drawn): the growth is 4.88% (active).

Regarding `Cc1nc(Nc2ccccn2)sc1C(=O)CC(SCC(=O)Nc1ccc(Cl)cc1)c1ccccc1F` (stereo not drawn), the growth is 1.73% (active).

With `Cc1cccc(-c2nc(Nc3ccc(C)c(S(N)(=O)=O)c3)c3ccccc3n2)c1`, the growth is 22.6% (inactive).

Regarding `CN(C)CCn1c2ccccc2c2nc3cc(C(F)(F)F)ccc3nc21`, the growth is 42.7% (inactive).

With `S=C(Nc1ccccc1)Nc1ccc(OCc2nc3ccccc3[nH]2)cc1`, the growth was 75.1% (inactive).
